# Only some compounds are listed: those with a hit (about 9.4% of all), similar ones and a draw of the others.
# NPC1 prom act = NPC1 promoter activation. Huh7 NPC1 promoter luciferase reporter, 24 h. Potency, µM (series often up to 9.22 µM), without a hit: at the highest dose activation, usual class: activators. actives 2.4% (n = 320,000). AID 485313; note: % of control where 0% means no effect; nearly all actives have a fitted effect of over 60% in size
#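 NPC1 promoter–luciferase Huh7 cells; 24 h compound; luminescence.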
# ELG1 genotoxic = inducers of genotoxicity in HEK293T ELG1-luciferase cells | HEK293T ELG1-luciferase reporter, luminescence, 16 h | actives 1.3% (n = 330,000) | AID 504466 | Potency, µM (top dose mostly 46 µM), inactives show at the highest dose activity change, positive = activation, actives largely listed as activators; note: % of control where 0% means no effect; nearly all actives have a fitted effect of over 60% in size
#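 Genotoxic stress is detected as increased luminescence from luciferase-tagged ELG1 in HEK293T cells, measured with ONE-Glo after a 16 hr treatment at 37 °C.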
# ELG1 repair inh = ELG1-dependent DNA repair inhibition | Potency, µM (series often up to 46.1 µM), for the others: at the top dose activity change, negative = inhibition, actives largely listed as inhibitors | actives 2.3% (n = 330,000) | HEK293T ELG1-luciferase reporter, luminescence, 16 h; DNA damage induced by 5-fluorouridine; note: % is set by controls: 0 for no effect and ±100 for the full control effect; nearly all actives have a fitted effect of over 55% in size
#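 HEK293T cells expressing luciferase-tagged ELG1 (2,000/well) received 5-Fluorouridine plus compound or DMSO for 16 hr at 37 °C. Luciferase was read by ONE-Glo luminescence after 30 min at room temperature.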
# FLuc counter = counter-screen for miR-21 project: firefly luciferase inhibitors or activators | P08659 | purified FLuc, Km substrates, luminescence inhibition | Potency, µM (top dose mostly 57.5 µM), for inactives: at the top dose activity change, negative = inhibition, actives largely listed as inhibitors | actives 6.9% (n = 360,000) | AID 588342;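 note: plate controls were vehicle for no effect and reference inhibitor for full effect; nearly all actives have a fitted effect of over 55% in size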
# Target sequence (P08659 whole entry, looked up): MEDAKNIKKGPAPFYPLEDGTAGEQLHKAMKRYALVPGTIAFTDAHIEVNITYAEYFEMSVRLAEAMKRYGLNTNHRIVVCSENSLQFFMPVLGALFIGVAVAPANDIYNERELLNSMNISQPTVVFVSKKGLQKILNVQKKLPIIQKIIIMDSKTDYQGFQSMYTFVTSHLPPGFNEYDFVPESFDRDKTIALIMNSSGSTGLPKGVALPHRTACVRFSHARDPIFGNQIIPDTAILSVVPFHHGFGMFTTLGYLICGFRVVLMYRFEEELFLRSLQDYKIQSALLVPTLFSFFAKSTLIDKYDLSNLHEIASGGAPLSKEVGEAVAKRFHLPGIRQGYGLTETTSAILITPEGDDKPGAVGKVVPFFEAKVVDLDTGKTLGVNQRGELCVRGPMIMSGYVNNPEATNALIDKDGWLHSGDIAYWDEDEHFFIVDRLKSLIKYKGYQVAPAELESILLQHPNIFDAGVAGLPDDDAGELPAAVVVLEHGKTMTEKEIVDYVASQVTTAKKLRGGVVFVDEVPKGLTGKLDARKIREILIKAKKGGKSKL
#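 Purified P. pyralis luciferase, 10 nM final, with Km-level 10 uM D-luciferin and 10 uM ATP in 50 mM Tris acetate pH 7.5, 10 mM Mg acetate, 0.01% Tween-20, 0.05% BSA; 6-point qHTS titration about 60 µM downward; luminescence read.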
# SMN2 splice up = enhancers of SMN2 splice variant expression; Potency, µM (doses to about 46.1 µM), for the others: at the top dose activity change, positive = activation, actives largely listed as activators; HEK293 SMN2-luciferase splicing reporter, luminescence, 30-36 h; actives 2.8% (n = 210,000); note: % of control where 0% means no effect; nearly all actives have a fitted effect of over 55% in size
#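 qHTS luciferase splicing reporter: luminescence rises when SMN2 exon 7 is included in transfected HEK293 cells. Compound exposure lasted 30-36 h at 37C, with 4.5 mM final sodium butyrate as control, followed by a ONE-Glo read.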
# Rab9 prom act = Rab9 promoter activation. AID 485297. Potency, µM (top dose mostly 9.22 µM), for inactives: at the highest dose activation, negative = inhibition, most hits filed as activators. Huh7 Rab9 promoter-luciferase reporter, luminescence, 24 h. actives 2.8% (n = 320,000); note: % of control where 0% means no effect; nearly all actives have a fitted effect of over 60% in size
#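 Luminescence read-out: Huh7 cells stably expressing Rab9-luciferase, treated 24 h with compound at 37 °C, then lysed with luciferase reagent for 10 min at ambient before reading.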
# Starred values were filed as active, the others as inactive; ? = inconclusive; . = no result given; [ ] = another dose, or the depositor's remark. Calls come from the whole dose curve; as a rule, active = well fitted curve in the direction sought with a large enough effect; inconclusive = small, poorly fitted or top-dose-only effect, or another doubt; inactive = no such curve, though single readings can be large; an effect the other way counts as inactive or inconclusive. Potency is the fitted concentration of half-maximal effect.
SMILES,NPC1 prom act,ELG1 genotoxic,ELG1 repair inh,FLuc counter,SMN2 splice up,Rab9 prom act
CCOc1ccc2ccccc2c1/C=N/NC(=O)c1cc(C)[nH]n1,-0.3%,-0.3%,6.0%,?,.,-1.3%
CCOC(=O)c1cc(-c2ccc(C)cc2)nc2nc(SC)[nH]c(=O)c12,-2.2%,-1.0%,0.8%,4.78µM*,6.1%,-1.5%
CS(=O)(=O)c1ccccc1C(=O)Nc1cccc(-c2nc3ccccc3o2)c1,-3.8%,-5.6%,-16.5%,10.7µM*,.,-1.1%
CC(C)c1nnc(NC(=O)c2sc3ccccc3c2Cl)s1,3.16µM*,18.9%,?,4.78µM*,?,?
CCOC(=O)c1c(C)nc(-c2ccccc2)nc1N,3.8%,18.4µM*,?,-15.3%[2.3 µM],.,?
O=C(NCCc1c[nH]c2ccccc12)/C(=C\c1cccs1)NC(=O)c1ccccc1,-3.9%,-3.8%,-19.5%,3.0%,3.5%,-0.6%
Cc1nc(NS(=O)(=O)c2ccccc2)sc1C(=O)N/N=C/c1ccccc1,1.1%,2.6%,7.9%,9.53µM*,.,2.5%
O=C(N/N=C/C(Br)=C/c1ccccc1)c1n[nH]c2c1CCC2,?,?,?,2.69µM*,10µM*,-0.5%
COc1ccc2nc(NC(=O)CN(c3ccc(C)cc3)S(=O)(=O)c3c(C)nn(C)c3C)sc2c1,0.2%,-8.3%,23.1µM*,?,-36.5%,3.8%
COc1cc(/C=C/C(=O)c2ccc(C)c([N+](=O)[O-])c2)cc(OC)c1O,-1.4%,15.4%,-5.2%,-15.8%,-10.2%,-9.0%
CCCN(c1c(C)n(C)n(-c2ccccc2)c1=O)S(=O)(=O)c1ccc(C)cc1,.,.,.,-2.4%,25.0%,.
CSc1ccc(CC(=O)N2CCC(n3nccc3NC(=O)C3CC3)CC2)cc1,3.16µM*,?,?,?,.,?
CN(C)c1ccc(NC(=O)CCSc2nc(-c3ccco3)cc(C(F)(F)F)n2)cc1,.,.,.,9.53µM*,3.1%,.
Cc1ccc(O)c(C=Nc2cc(C)ccc2O)c1,-0.4%,-0.1%,1.1%,-6.8%,16.7%,0.3%
Cc1ccc(-c2n[nH]c(=O)c3ccccc23)cc1S(=O)(=O)N(C)C,-1.0%,2.7%,-9.1%,-0.9%,.,-0.1%
CCN(CC)c1ccc(C=Nc2cc(C)ccc2C)c(O)c1,2.4%,6.5%,?,1.69µM*,?,0.6%
COc1ccc(-c2csc(C)n2)cc1,11.6%,19.6%,?,19µM*,-5.3%,11.5%
CCC(CC)c1nnc(NC(=O)c2cc(-c3ccccc3)nc3ccccc23)s1,0.0%,-6.4%,5.1%,1.9%,.,-1.5%
CN1CCN(C(=O)c2cc(COc3c(F)cccc3F)on2)CC1c1ccccc1 (centres undefined),-1.9%,-14.1%,?,?,.,-5.6%
CCOc1ccc2ccccc2c1/C=N/NC(=O)c1ccncc1,-0.4%,9.8%,3.1%,13.5µM*,.,-0.5%
O=C(Nc1nnc(SCc2ccc(Cl)cc2)s1)c1ccco1,-4.8%,0.5%,0.2%,-0.4%,-14.1%,3.1%
COc1ccc(/C=C2\N=C(c3ccc(C)cc3)OC2=O)cc1,-2.3%,0.4%,-10.0%,?,.,3.8%
O=C(O)[C@H]1O[C@H]1C(=O)O,.,.,.,.,-12.8%[9.22 µM],.
CCN(CC)CCCNC(=O)c1nn(C)c2c1CSc1ccccc1-2,.,.,.,-3.2%,.,.
COc1cc(C(=O)Nc2ccc(-c3nc4ccccc4o3)c(O)c2)cc(OC)c1OC,.,.,.,-3.7%,-3.9%,.
SMILES,NPC1 prom act,ELG1 genotoxic,ELG1 repair inh,FLuc counter,SMN2 splice up,Rab9 prom act
Cc1cccc(C(C)C)c1NC(=O)c1cc2ccccc2o1,-3.1%,-5.9%,-6.0%,1.5%,.,1.5%
Cc1cccc(NC(=O)c2ccc3ccccc3n2)c1C,?,?,?,0.849µM*,12.6µM*,?
Cc1ccc(/C=N/Nc2ccc(C(=O)O)cc2)s1,?,?,?,0.536µM*,-98.5%,?
COC(=O)CCCCCCCCC(=O)Nc1nc2ccccc2s1,-0.7%,-1.9%,2.2%,-1.8%,22.2%,-0.9%
COc1ccc(-c2nc(/C=C3\C(C)=Nc4ccccc43)c(O)o2)cc1,-3.3%,3.1%,15.4%,?,-1.9%,-4.7%
CCOC(=O)N/N=C/c1cn(CCCOc2ccccc2)c2ccccc12,?,-2.5%,?,-0.4%,-48.6%,?
Cc1ccc(NC(=O)N2CCN(C(=O)c3nsc4ccccc34)CC2)cc1C,.,.,.,-19.9%,.,.
COc1ccccc1-c1nc(SCC(=O)Nc2ccc(C)c(C)c2)n[nH]1,.,.,.,?,-25.6%,.
COc1ccccc1/C=C/C(=O)Nc1cccnc1Cl,?,17.8%,?,26.9µM*,.,29.1%
Cc1nc(NC(=O)C2CC2)sc1C(=O)Nc1ccccc1,0.8%,3.4%,-7.1%,-15.3%,.,3.5%
Cc1ccnc(NC(=O)c2sc3ccccc3c2Cl)c1,0.1µM*,0.92µM*,?,0.12µM*,3.16µM*,0.316µM*
Cc1ccc(C)c(NC(c2ccccc2)c2nnc(-c3ccccc3F)o2)c1 (centres undefined),.,.,.,15.1µM*,23.1%,.
CN(C(=O)c1cc2sccc2n1C)C1CCCCC1,3.98µM*,?,?,13.5µM*,12.6µM*,3.16µM*
O=C(Oc1ccc(Cl)cc1)c1ccc(COC(=O)c2cnccn2)cc1,-5.1%,9.3%,2.5%,12µM*,12.5%,-3.5%
CNC(=O)c1c(NC(=O)c2ccc3ncsc3c2)sc(C)c1C,-1.3%,24.3%,-24.3%,?,.,1.2%
CC1=NN(c2ccccc2)C(=O)C1N=Nc1ccccc1 (centres undefined),?,?,?,2.39µM*,14.1µM*,?
O=C(O)c1ccc(N2C(=O)CC(SC(=Nc3ccccc3)Nc3ccccc3)C2=O)cc1 (centres undefined),2.1%,-0.6%,0.8%,1.1%,7.8%,2.3%
Cn1c(=O)c2c(nc(CN3CCN(c4ccccc4F)CC3)n2Cc2ccc(F)cc2)n(C)c1=O,.,.,.,-8.2%,4.8%,.
Cc1ccc(C(=O)Nc2ccc3nc(C)sc3c2)s1,2.24µM*,?,?,6.75µM*,12.6µM*,1.78µM*
COc1ccccc1CNC(=O)c1ccc(N2Cc3cccc(OC)c3Oc3ncccc32)s1,.,.,.,-8.7%,.,.
CC(=O)C1=C(OC(=O)C(C)C)c2ccccc2S(=O)(=O)N1Cc1ccccc1,.,.,.,4.3%,.,.
